In general, Inhibition refers to the share of the control response that was lost under treatment. A higher Inhibition goes with strong suppression.

Out of some 23,000 compounds screened, about 30 (0.1%) showed an effect of 50% or more. Many of the other results were omitted from the sample, so strong results are more common in it than they were. Measured potencies and affinities stand elsewhere.

The text below walks through data of ChEMBL document CHEMBL4513135, “CO-ADD screening of IQOG CSIS (Spain) compounds”.

For the experiment, the system named is Pseudomonas aeruginosa. The settings on record: Concentration 32 ug.mL-1; ASSAY_TEST Inhibition of Bacterial Growth; detection method Absorption (OD600); MEDIA CAMHB; plate type 384well; NBS; CORNING #3640; time 18 hr.
Take `N#CC1=C(N)Oc2c(ccc3ccccc23)C1c1ccc(O)cc1` (configuration not stated): the Inhibition was 17.58%. For `O=C(Cc1c[nH]c2ccccc12)NNCc1ccccc1` the value was 23.11%. The figure for `CC(C)NNC(=O)Cc1c[nH]c2ccccc12` is 53.17%; for `Cl.N#Cc1cc(C#N)c(N2CCCC2)nc1Cl` it is 9.12%; for `CCCC(C)NNC(=O)Cc1c[nH]c2ccccc12` (configuration not stated) it is 22.46%. The figure for `CNC(=O)NC1(C(=O)O)CC1c1ccccc1` (configuration not stated) is 50.33%; for `COc1ccc(C2c3c(nc4c(c3N)CCCC4)Oc3ccc4ccccc4c32)cc1` (configuration not stated) it is 16.04%; for `CC1=NC(=Cc2ccccc2)C(=O)S1` it is 24.56%. As for `CCOC(=O)/C(C#N)=C\c1ccc([N+](=O)[O-])cc1`, the Inhibition came out at 5.37%.

In the case of `N#Cc1cc(C#N)c(N2CCCC2)nc1N1CCCC1`, the Inhibition is listed as 50.45%. For `C#CCN(C)Cc1cc2cc(OCCCCC3CCN(Cc4ccccc4)CC3)ccc2n1C` the value was 12.81%; for `C#CCN(C)Cc1cc2cc(OCCC3CCN(Cc4ccccc4)CC3)ccc2n1C.Cl`, 5.95%; for `Nc1c2c(nc3c1c1ccccc1n3Cc1ccccc1)CCCC2`, 35.2%. The figure for `COc1cccc(C2c3c(nc4c(c3N)CCCC4)Oc3ccc4ccccc4c32)c1` (configuration not stated) is 38.82%; for `N#Cc1cc(C#N)c(N2CCCC2)nc1N` it is 9.99%; for `COc1ccc(C=C2N=C(c3ccccc3)SC2=O)cc1` it is 50.12%. The figure for `CN(N=O)C(=O)NC1(C(=O)O)CC1c1ccccc1` (configuration not stated) is 47.22%. The compound `COc1ccc2cc(C3C(C(C)=O)=C(C)Oc4nc5c(c(N)c43)CCC5)c(Cl)nc2c1` (configuration not stated) displayed an Inhibition of 8.84%. For `CNC(=O)c1c(Cl)c2cc(OCc3ccccc3)ccc2n1C` the value was 34.06%. `COC(=O)C1(NC(=O)c2ccccc2)CC1c1ccccc1` (configuration not stated): the Inhibition was 23.63%.

Compound `C#CCN(C)Cc1cc2cc(OCCCCC3CCN(Cc4ccccc4)CC3)ccc2n1C.Cl` came in with an Inhibition of 51.07%. For `COc1ccc(C=C2N=C(c3ccccc3)OC2=O)cc1` the value was 9.34%.
